From PubChem BioAssay AID1347077 (National Center for Advancing Translational Sciences (NCATS), 2019)
The campaign covered roughly 44,000 compounds. Fewer than 10 were called active. The call rests on the fitted dose curve; in most records, active means well fitted activation curve with a large enough effect; inconclusive means small, poorly fitted or top-dose-only effect, or another doubt; inactive means no such curve, though single readings can be large or run the other way. A selection follows.

These compounds were tested against Beta-2 adrenergic receptor (Homo sapiens) (UniProt P07550) (assay: qHTS assay of beta-arrestin-biased ligands of beta2-adrenergic receptor: NCGC Sytravon Library Screen). Conditions: HTLA Tango cells, beta-arrestin recruitment, luciferase luminescence, 18 h; series mostly up to 46.1 µM; activation: at the top concentration.
From the text: The concept of biased agonism is an emerging concept of molecular pharmacology which proposes that seven transmembrane receptors (7TMRs) or G protein-coupled receptors (GPCRs), exist in multiple signaling conformations and complexes and that ligands (either agonists or antagonists) can induce signaling biased responses for distinct signal transduction cascades. […] Furthermore, accumulating evidence over the last decade has drawn attention to a novel function of beta-arrestins as signal transducers that scaffold various signaling molecules upon activation of 7TMRs. […] This beta-arrestin-biased signaling presumably leads to distinct physiological outcomes from those by G protein activation. Additionally, the active receptor conformations which prefer on this beta-arrestin signaling are likely different from those activating G protein signaling. […] The goal of this screening project will be to discover and optimize novel beta-arrestin-biased ligands for beta2-AR signaling. A luminescent cell-based assay for beta2-AR-mediated agonism, known as the Tango assay, has been validated in which ligand binding of a recombinant beta2-AR and subsequent recruitment of a recombinant beta-arrestin lead to the release of the transcriptional activator tTA, which upregulates transcription of a tTA-responsive luciferase gene. […] Compounds from the NCGC Sytravon Library collection were screened as a concentration-titration series that ranged from 46 microM to 0.6 nM. NIH Molecular Libraries Probe Production Network [MLPCN] NIH Chemical Genomics Center [NCGC] MLPCN Grant: Fast-track/HHSN271700800025C PI: Bryan Roth and Bob Lefkowitz
Tango cells were dispensed into white, solid, tissue-culture-treated 1536-well plates at 1500 cells/well in DMEM, containing 1% fetal bovine serum (FBS). Then, 23 nL of compounds or DMSO were delivered to each well using a pin tool. Plates were incubated at 37 degrees C, 5% CO2 for 18 hr. Then 2.5 uL luminescent substrate mix (in-house prepared: 150 mM Tris-Cl, pH 7.6, 3 mM MgCl2, 1% Triton X-100, 5 mM DTT, 0.5 mM CoA, 0.15 mM ATP, 0.44 mM D-luciferin, final concentrations) was added to each well. Plates were then incubated for 15 minutes at room temperature, and subsequently measured on a ViewLux plate reader for luminescent signal using a clear filter with a 10 second exposure and 2x binning. The %Activity was determined from the corrected luminescence values. […] Concentration-response curves were fitted to the signals arising from the resulting luminescence. The concentration-effect curves were then classified based on curve quality (r2), response magnitude and degree of measured activity, and compounds were subsequently categorized based on their curve class.
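Further: 0% = DMSO and full agonism = EC100 isoproterenol or metaproterenol.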

Beta-2 adrenergic receptor (Homo sapiens), sequence (P07550 whole entry, looked up): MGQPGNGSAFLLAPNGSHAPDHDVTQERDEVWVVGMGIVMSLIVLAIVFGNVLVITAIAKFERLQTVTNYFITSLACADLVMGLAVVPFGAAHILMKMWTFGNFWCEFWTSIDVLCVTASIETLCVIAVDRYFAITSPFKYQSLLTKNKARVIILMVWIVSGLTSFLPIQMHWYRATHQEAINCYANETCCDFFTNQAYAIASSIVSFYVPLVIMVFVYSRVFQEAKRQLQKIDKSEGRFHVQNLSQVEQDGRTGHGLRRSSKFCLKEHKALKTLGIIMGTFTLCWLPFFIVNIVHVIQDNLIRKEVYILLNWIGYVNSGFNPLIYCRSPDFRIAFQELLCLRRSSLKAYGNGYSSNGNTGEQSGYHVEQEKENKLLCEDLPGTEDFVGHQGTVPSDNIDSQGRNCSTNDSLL

activation, inactive:
OCc1cnc(SCc2ccc(F)cc2)n1Cc1ccc(F)cc1 -1.11%
CCOc1cc2[nH]c(=O)n(Cc3ccc(C(=O)NCCN(CC)CC)cc3)c(=O)c2cc1OCC -2.85%
COc1ccc(Nc2ncc3c(n2)CCN(C(=O)OC(C)(C)C)C3)cc1 -1.93%
CCOC(=O)CNC(=O)c1cc2c(=O)n3cccc(C)c3nc2s1 0.42%
COC(=O)c1ccc(NC(=O)CCc2c(C)nn(-c3ccc(N4CCCC4)nn3)c2C)cc1 0.407%
CC(=O)N1CCCc2cc(S(=O)(=O)N3CCC(C(=O)NCc4ccc(C)cc4)CC3)ccc21 -0.216%
O=C1CC(c2ccc(F)cc2F)c2cc3c(cc2N1)OCO3 (configuration not stated) 0.79%
COc1cccc(NC(=O)CSc2cc(=O)n(C)c3ccc(Cl)cc23)c1 0.89%
CC(=O)c1cccc(NC(=O)c2nc(-c3ccccc3)n(-c3cccc(C)c3)n2)c1 -1.39%
O=C(Nc1ccc2nc(SCC(=O)N3CCCc4ccccc43)sc2c1)c1ccc(Cl)cc1 -4.59%
COc1ccc(NC(=O)c2cc3cc(C)ccc3n2C)cc1 -4.51%
CCc1ccc(NC(=O)CN2CCSc3ccc(S(=O)(=O)N4CCCC4)cc32)cc1 2.13%
O=c1cc2nc(-c3ccccc3)nc(SCCOc3ccc(Cl)cc3)n2[nH]1 -1.33%
CCc1ccc(Sc2cc(C(=O)NCCCOC(C)C)c3ccccc3n2)cc1 5.47%
Cn1c(=O)c2c(nc(NCCc3ccccc3)n2Cc2ccccc2Br)n(C)c1=O 0.853%
O=C(CSc1ncc(S(=O)(=O)c2ccc(Br)cc2)c(=O)[nH]1)Nc1ccc2c(c1)OCCO2 -1.59%
CCN1CCN(c2cc(C)c3cc(NC(=O)c4cc(Cl)ccc4OC)ccc3n2)CC1 -0.147%
Cc1cccc(-n2c(=O)c3c(c4cc(C)ccc4n3C)n(CC(=O)Nc3ccccc3Cl)c2=O)c1 0.368%
CCc1ccccc1NC(=O)CSc1nc(C)c(C(=O)Nc2ccccc2)c(-c2ccc(Cl)cc2)c1C#N -0.211%
O=C(NCc1ccccc1Cl)C1=Cc2cc(Br)ccc2OC1 -0.0504%
COC(=O)C1=C(c2ccccc2)c2ccccc2S(=O)(=O)N1CC(=O)Nc1ccccc1C(F)(F)F -2.12%
Cc1ccc2cccc(NC(=O)c3cccc4ccccc34)c2n1 0.459%
CC(C)OCCCn1c(SCC(=O)c2ccccc2)nc2c(sc3ccccc32)c1=O -3.59%
CCC(C)Nc1oc(-c2ccc(COc3ccc(Cl)cc3)o2)nc1C#N (configuration not stated) -4.1%
Cc1ccc(NC(=O)c2nc(S(=O)(=O)Cc3cccc(C)c3)ncc2Cl)cc1 -1.39%
COc1ccc(C2C(=O)N(C3CCCCCC3)CC(=O)N2CCc2ccc(Cl)cc2)cc1OC (configuration not stated) -0.695%
CCOC(=O)c1cnc2c(C)cc(Cl)cc2c1NCCc1ccc(OC)c(OC)c1 -2.28%
Cc1cccc(CC(=O)Nc2cccc(-c3cn4cccnc4n3)c2)c1 0.528%
Cc1cc(C)cc(NC(c2nnc(-c3cccc(F)c3)o2)c2ccc(F)cc2Cl)c1 (configuration not stated) -2.14%
Cn1nnnc1SCCCNCc1cccc(OCc2ccc(Cl)cc2)c1 -4.7%
COCCn1c(CCC(=O)Nc2cc(C)ccc2C)nc2cccnc21 -2.56%
O=C(CSc1oc(-c2ccccc2)nc1S(=O)(=O)c1ccc(Br)cc1)NC1CCCCC1 0.602%
COc1ccccc1CNC(=O)CCCCn1c(=O)c2ccccc2n(CC(=O)Nc2cc(Cl)ccc2C)c1=O -1.9%
COc1cccc(CNC(=O)Cc2csc3nc(-c4ccccc4)cn23)c1 -0.157%
Cn1c(COc2ccccc2C(C)(C)C)nc2ccccc21 0.351%
Cc1ccc(CNC(=O)CSc2c(C)cnc3c2c(=O)n(C)c(=O)n3C)cc1 -3.91%
Cc1ccc(CN2CCC(CNC(=O)c3cnn(-c4ccc(C)cc4)c3C3CCN(C(=O)OC(C)(C)C)CC3)CC2)cc1 -0.676%
CSc1nc(=O)c2c(n1C)NC(=O)CC2c1ccccc1OC(C)C (configuration not stated) -3.09%
COc1ccc(-c2c(C)c3ccc(O)c(CN4CCCC4)c3oc2=O)cc1OC 4.22%
COc1ccccc1NC(=O)c1oc2ccccc2c1NC(=O)COc1ccccc1OC 1.24%
CC(=O)N1CCc2cc(S(=O)(=O)NC(Cc3ccccc3)C(=O)NCc3ccc(C)cc3)ccc21 (configuration not stated) 0.236%
O=C1Cc2cc(S(=O)(=O)Nc3ccc(OC(F)(F)F)cc3)cc3c2N1CCC3 -0.19%
CC1CCCN(c2nc3c(S(=O)(=O)c4ccc(C(C)C)cc4)nnn3c3ccsc23)C1 (configuration not stated) 0.103%
Cc1ccc(CSc2nc3ccsc3c(=O)n2CCC(C)C)cc1 -2.67%
CCOc1ccccc1CNC(=O)C1CCCN(S(=O)(=O)c2ccc3c(ccn3C)c2)C1 (configuration not stated) 1.37%
Cc1ccc2c(=O)cc(C(=O)Nc3sc4c(c3C(=O)NCc3cccnc3)CCCC4)oc2c1 -0.248%
COc1ccc(C(=O)Nc2ccc3nc(N4CCCCC4)cc(C)c3c2)cc1OC 0.327%
COC(=O)CC1Oc2ccccc2-n2cc(-c3ccccc3)nc21 (configuration not stated) 0.516%
CCOC(=O)c1cc(-c2ccc(OC)c(S(=O)(=O)Nc3ccc(OC)cc3OC)c2)on1 1.94%
Cc1cccc(NC(=O)c2ccc3nc(C(C)C)oc3c2)c1C 0.235%
COc1ccc(Cl)cc1-n1c(CCC(=O)O)ccc1-c1ccc(C)cc1 0.64%
O=C(Nc1ccccc1F)C(c1ccccc1)N1Cc2ccccc2C1=O (configuration not stated) -0.457%
Cc1ccc(-c2cc(N)n(Cc3cccc(Cl)c3)n2)cc1 0.672%
Cc1nc(SCC(=O)N2CCN(c3ccccc3)CC2)[nH]c(=O)c1C 0.294%
Cc1ccc(C)c(N2CCN(C(=O)C3CCC(CNS(=O)(=O)c4cccs4)CC3)CC2)c1 (configuration not stated) -1.22%
CCOc1ccc(CNCCSc2nnnn2C)cc1 0.552%
NS(=O)(=O)c1ccc(NC(=O)C(=O)Nc2ccc3nc4n(c(=O)c3c2)CCCCC4)cc1 -2.66%
CCc1ccc(-n2nnc(-c3nc(-c4ccccc4)no3)c2C)cc1 -0.41%
COc1cccc(CNc2nccn(-c3ccc(OC)c(OC)c3)c2=O)c1 0.0673%
COc1ccc(NC(=O)CSc2nc3ccccc3[nH]2)cc1 -2.24%
CC(C)c1ccc(NC(=O)C2CCN(c3nc(-c4ccc(C(C)C)cc4)no3)CC2)cc1 -0.161%
CCOc1cccc2cc(-c3cn4c(n3)sc3cc(C)ccc34)c(=O)oc12 -2.89%
CCc1cc2c(cc3c(=O)n(CC(=O)NCc4cccc(Cl)c4)nc(CC)n32)s1 0.858%
Cc1cc(C)cc(NS(=O)(=O)c2cc3c(cc2C)NC(=O)CO3)c1 -0.844%
Cc1[nH]c2ccccc2c1C(c1ccccc1)c1cccs1 (configuration not stated) 0.001%
CCOC(=O)c1c(C)[nH]c(C)c1S(=O)(=O)N1CCC(C(=O)Nc2ccc(C)c(Cl)c2)CC1 -0.156%
Cc1csc2nc(COc3ccc(NC(=O)COc4ccccc4)cc3)cc(=O)n12 0.0821%
COc1ccc(OC)c(CNC(=O)c2c3c(nc4ccccc24)C(=O)N(C2CCCCC2)C3)c1 -0.621%
Cc1ccc(NC(=O)CN2C(=O)C(c3ccc(F)cc3)=NC23CCCCCC3)c(C)c1 -2.97%
CCOc1ccc(C(=O)Nc2ccc3nc4c(c(Nc5ccccc5OC)c3c2)CCCC4)cc1 1.06%
CCc1ccc(S(=O)(=O)c2nnn3c2nc(N2CCN(CC)CC2)c2sccc23)cc1 0.0012%
O=C(c1ccccc1F)N1CCC(c2nc3c(nnn3Cc3cccc(F)c3)c(=O)[nH]2)CC1 0.988%
Cc1cc(=O)c2cc(C(=O)Nc3cccc(C)c3C)ccc2[nH]1 -2.58%
O=C(Nc1nnc(S(=O)(=O)N2CCOCC2)s1)c1cccc(Br)c1 -0.507%
COc1cccc(-c2nnc(SCC(=O)N3CCC(C)CC3)o2)c1 0.664%
COc1ccc2c(C)c(CCC(=O)NCc3ccc(OC)c(OC)c3)c(=O)oc2c1 1.22%
O=C(Cn1cc(SCc2cccc(Cl)c2)c2ccccc21)N1CCCCC1 -0.201%
COc1ccc(-c2cn3c(n2)sc2cc(C(=O)Nc4ccccc4F)ccc23)cc1 0.202%
COc1cc(OC)c(OC)cc1/C=C/c1nc2ccccc2c(=O)n1-c1ccc(Br)c(C)c1 1.95%
CCOC(=O)c1c(S(=O)(=O)N2CCCC(C(=O)NCc3ccc(F)cc3)C2)c(C)n(CC)c1C (configuration not stated) -1.48%
COc1ccc(CCNC(=O)CCCCn2c(=O)c3ccccc3n(Cc3ccccc3C)c2=O)cc1OC 8.59%
CCOc1ccc(S(=O)(=O)c2cn(Cc3ccccc3)c3ccc(OCC)cc3c2=O)cc1 0.937%
COc1ccc(NC(=O)CSc2nccn2C2CCCC2)cc1OC -2.77%
Cc1ccc(-c2cnc(C3CC3)o2)cc1S(=O)(=O)Nc1cccc(C)c1C 0.723%
COc1ccc(S(=O)(=O)NCC(c2ccco2)N2CCOCC2)cc1 (configuration not stated) -2.12%
CCOC(=O)c1c(NC(C)=O)c2c3c(sc2n1Cc1c(C)cc(C)cc1C)CCCC3 -0.225%
COc1ccc(-c2[nH]c3c(c2-c2c(-n4cccc4)n(C)c(=O)n(C)c2=O)c(=O)n(C)c(=O)n3C)cc1 -2.25%
CC(C)c1ccc(NC(=O)Cn2nnc(C(=O)NCCc3ccccc3)c2N)cc1 -0.0029%
CCn1c(=O)cc(OCC(=O)Nc2cc(Cl)c(OC)cc2OC)c2ccccc21 1.08%
CCc1ccc(NC(=O)Cn2c(=O)n(CCC(=O)NCc3ccc4c(c3)OCO4)c(=O)c3ccccc32)cc1 1.01%
Cc1cc(C)cc(NC(=O)CSc2nc3nccnc3c(=O)n2CCc2c[nH]c3ccccc23)c1 -0.453%
Cc1c(NC(=O)Cc2ccccc2)cccc1-c1nc2cccnc2s1 -2.39%
COc1ccc(S(=O)(=O)NCC(c2ccc(N(C)C)cc2)N2CCCC2)cc1 (configuration not stated) 1.28%
COc1ccc(N2CCN(S(=O)(=O)CCNC(=O)C(c3ccccc3)c3ccccc3)CC2)cc1 0.864%
N#C/C(=C\c1cccc(F)c1)c1nc(-c2cc3c(ccc4ccccc43)oc2=O)cs1 -0.271%
CCn1c2ccccc2c2nnc(N3CCN(c4cc(C)ccc4C)CC3)nc21 -0.208%
CCOc1ccc(OCC)c(NC(=O)c2c(C)nn(-c3ccccc3)c2-n2cccc2)c1 -4.02%
